What all share (experiment): yeast three-hybrid, YBZ-1, SC-Leu-His + 0.5 mM 3-AT, 4 days
What all share (conditions): tags: N-Gal4 AD-HA kept; label: inside an RPR1-promoter hybrid RNA with tandem MS2 sites; ssRNA

The target in one experiment is PUM1 PUF domain R3-KHV (Homo sapiens, UniProt Q14671 828-1176, C935K;R936H;Q939V). Summed up: (§1)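 Repeat regions from input (SC-Leu) and selection (SC-Leu-His + 0.5 mM 3-AT) plates were PCR-amplified and Illumina-sequenced after four days of growth. The cells were strain YBZ-1 with a LexA–MS2 coat fusion and a HIS3 reporter, co-expressing Pumilio-1 PUF domain libraries and matching RNA elements from a centromeric plasmid. The interaction score is the log change in variant frequency from input to selection, taken in log2 with a pseudocount of 1 for absent variants.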

A further experiment deals with PUM1 PUF domain R3-ARG (Homo sapiens, UniProt Q14671 828-1176, C935A;Q939G). Summed up: as §1
In another experiment the target is PUM1 PUF domain R8-KYC (Homo sapiens, UniProt Q14671 828-1176, N1122K;Q1126C). The method in brief:
as §1

For the next experiment, the target named is PUM1 PUF domain R8-PWS (Homo sapiens, UniProt Q14671 828-1176, N1122P;Y1123W;Q1126S). Summed up:
as §1

The next experiment concerns the target PUM1 PUF domain R8-KYQ (Homo sapiens, UniProt Q14671 828-1176, N1122K). Summed up:
as §1

The next experiment concerns the target PUM1 PUF domain R5-LYM (Homo sapiens, UniProt Q14671 828-1176, C1007L;R1008Y;Q1011M). The method in brief:
as §1

Another experiment deals with PUM1 PUF domain R5-QKN (Homo sapiens, UniProt Q14671 828-1176, C1007Q;R1008K;Q1011N). Summed up:
as §1

In the next experiment the target is PUM1 PUF domain R5-KFT (Homo sapiens, UniProt Q14671 828-1176, C1007K;R1008F;Q1011T). The method in brief:
as §1

In the next experiment the target is PUM1 PUF domain R8-HWR (Homo sapiens, UniProt Q14671 828-1176, N1122H;Y1123W;Q1126R). The method in brief:
as §1

A further experiment concerns the target PUM1 PUF domain R8-PYS (Homo sapiens, UniProt Q14671 828-1176, N1122P;Q1126S). The method in brief: as §1
The target of the next experiment is PUM1 PUF domain R2-LWY (Homo sapiens, UniProt Q14671 828-1176, N899L;Y900W;Q903Y). Summed up: as §1
Another experiment concerns the target PUM1 PUF domain R1-TVE (Homo sapiens, UniProt Q14671 828-1176, S863T;R864V;Q867E). The method in brief:
as §1

Sequence of PUM1 PUF domain R3-ARG (Q14671 828-1176 C935A/Q939G): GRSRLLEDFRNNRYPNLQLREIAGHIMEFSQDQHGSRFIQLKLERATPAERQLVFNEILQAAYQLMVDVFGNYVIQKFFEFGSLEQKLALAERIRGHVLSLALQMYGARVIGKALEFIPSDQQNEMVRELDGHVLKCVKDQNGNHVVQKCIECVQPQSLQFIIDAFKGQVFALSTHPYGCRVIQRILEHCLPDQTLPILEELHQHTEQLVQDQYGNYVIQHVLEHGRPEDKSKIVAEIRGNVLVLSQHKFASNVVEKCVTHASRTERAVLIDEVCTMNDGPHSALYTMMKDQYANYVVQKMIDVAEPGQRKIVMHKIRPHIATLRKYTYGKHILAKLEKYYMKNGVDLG
Sequence of PUM1 PUF domain R8-KYC (Q14671 828-1176 N1122K/Q1126C): as the sequence (Q14671 828-1176 C935A/Q939G) above, with A108C, G112Q, N295K, Q299C counted along it
Sequence of PUM1 PUF domain R8-KYQ (Q14671 828-1176 N1122K): as the sequence (Q14671 828-1176 C935A/Q939G) above, with A108C, G112Q, N295K counted along it
Sequence of PUM1 PUF domain R3-KHV (Q14671 828-1176 C935K/R936H/Q939V): as the sequence (Q14671 828-1176 C935A/Q939G) above, with A108K, R109H, G112V counted along it
Sequence of PUM1 PUF domain R8-HWR (Q14671 828-1176 N1122H/Y1123W/Q1126R): as the sequence (Q14671 828-1176 C935A/Q939G) above, with A108C, G112Q, N295H, Y296W, Q299R counted along it
Sequence of PUM1 PUF domain R5-LYM (Q14671 828-1176 C1007L/R1008Y/Q1011M): as the sequence (Q14671 828-1176 C935A/Q939G) above, with A108C, G112Q, C180L, R181Y, Q184M counted along it
Sequence of PUM1 PUF domain R1-TVE (Q14671 828-1176 S863T/R864V/Q867E): as the sequence (Q14671 828-1176 C935A/Q939G) above, with S36T, R37V, Q40E, A108C, G112Q counted along it
Sequence of PUM1 PUF domain R5-KFT (Q14671 828-1176 C1007K/R1008F/Q1011T): as the sequence (Q14671 828-1176 C935A/Q939G) above, with A108C, G112Q, C180K, R181F, Q184T counted along it
Sequence of PUM1 PUF domain R8-PYS (Q14671 828-1176 N1122P/Q1126S): as the sequence (Q14671 828-1176 C935A/Q939G) above, with A108C, G112Q, N295P, Q299S counted along it
Sequence of PUM1 PUF domain R8-PWS (Q14671 828-1176 N1122P/Y1123W/Q1126S): as the sequence (Q14671 828-1176 C935A/Q939G) above, with A108C, G112Q, N295P, Y296W, Q299S counted along it
Sequence of PUM1 PUF domain R5-QKN (Q14671 828-1176 C1007Q/R1008K/Q1011N): as the sequence (Q14671 828-1176 C935A/Q939G) above, with A108C, G112Q, C180Q, R181K, Q184N counted along it
Sequence of PUM1 PUF domain R2-LWY (Q14671 828-1176 N899L/Y900W/Q903Y): as the sequence (Q14671 828-1176 C935A/Q939G) above, with N72L, Y73W, Q76Y, A108C, G112Q counted along it

As for “GGCUAGAACUAGUGGAUCCCCCGGCGCCCGGCGGCUCGAGCCCGGGUAAGUGUAAUUAGUCUGCAUGCCGCCGGGCGCCAUGCCUGCAGGUCGACUCUAGAAAACAUG”, the figures for the binding signal in the experiment with PUM1 PUF domain R3-KHV and with PUM1 PUF domain R3-ARG were 2.96 log2 enrichment (interaction score) and 0.5 log2 enrichment (interaction score), respectively.
Regarding “GGCUAGAACUAGUGGAUCCCCCGGCGCCCGGCGGCUCGAGCCCGGGUAAGUGUAAAUAGUCUGCAUGCCGCCGGGCGCCAUGCCUGCAGGUCGACUCUAGAAAACAUG”, the binding signal in the experiment with PUM1 PUF domain R3-ARG is 3.94 log2 enrichment (interaction score); with PUM1 PUF domain R8-KYC, 2.79 log2 enrichment (interaction score); with PUM1 PUF domain R8-PWS it was 2.42 log2 enrichment (interaction score); in the experiment with PUM1 PUF domain R8-KYQ it was 5.9 log2 enrichment (interaction score); with PUM1 PUF domain R5-LYM, 2.36 log2 enrichment (interaction score).
As to “GGCUAGAACUAGUGGAUCCCCCGGCGCCCGGCGGCUCGAGCCCGGGUAAGUGUCAAUAGUCUGCAUGCCGCCGGGCGCCAUGCCUGCAGGUCGACUCUAGAAAACAUG”, the binding signal is 2.32 log2 enrichment (interaction score) in the experiment with PUM1 PUF domain R5-QKN and 5.09 log2 enrichment (interaction score) in the experiment with PUM1 PUF domain R5-KFT.
With “GGCUAGAACUAGUGGAUCCCCCGGCGCCCGGCGGCUCGAGCCCGGGUAAGCGUAAAUAGUCUGCAUGCCGCCGGGCGCCAUGCCUGCAGGUCGACUCUAGAAAACAUG”, the binding signal with PUM1 PUF domain R8-KYC is 6.06 log2 enrichment (interaction score); with PUM1 PUF domain R8-HWR it was 7.03 log2 enrichment (interaction score); in the experiment with PUM1 PUF domain R8-PYS, 3.23 log2 enrichment (interaction score).
Take “GGCUAGAACUAGUGGAUCCCCCGGCGCCCGGCGGCUCGAGCCCGGGUAAGUGUAAAAAGUCUGCAUGCCGCCGGGCGCCAUGCCUGCAGGUCGACUCUAGAAAACAUG”: in the experiment with PUM1 PUF domain R2-LWY, the binding signal was 8.01 log2 enrichment (interaction score).
In the case of “GGCUAGAACUAGUGGAUCCCCCGGCGCCCGGCGGCUCGAGCCCGGGUAAGUGUAAAUGGUCUGCAUGCCGCCGGGCGCCAUGCCUGCAGGUCGACUCUAGAAAACAUG”, the binding signal in the experiment with PUM1 PUF domain R1-TVE is 2.57 log2 enrichment (interaction score).

The values are drawn from article PMC8384837, “Expanding the binding specificity for RNA recognition by a PUF domain”.
